Experimental data as given in PubChem BioAssay AID1850 (Southern Research Specialized Biocontainment Screening …, 2009).
Screen size: about 310,000 compounds; about 1,000 (0.32%) were called active. The list is a sample of the results. Results with a measured potency or affinity are listed apart. Values without a mark were called inactive. How the calls were made is not given here.

Experiment: PhoP regulon inhibitors, Salmonella typhi PhoP promoter GFP reporter, confirmatory (AID 1850);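 further: 0% = induced wells with vehicle and 100% = uninduced wells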
Conditions: fluorescence, 4 h, at 50 µM, stronger effect = higher value

| SMILES | inhibition |
| --- | --- |
| Cc1ccc(C(=O)N2N=C(c3cccc(NS(C)(=O)=O)c3)CC2c2cccs2)cc1 (stereo unspecified) | -10.1% |
| Cc1ccc(Cl)cc1NC(=O)C(=O)N/N=C/c1ccc2c(c1)OCO2 | -4.53% |
| COc1cccc(/C=C/C(=O)NCc2ccc(S(N)(=O)=O)cc2)c1 | -0.15% |
| CCOC(=O)c1c(NC(=O)Cn2ccsc2=N)sc(C)c1C | 14.8% |
| Cc1ccc(CSc2nnc(-c3ccncc3)n2C)cc1 | -10.9% |
| O=C(NC1CCCCCC1)c1ccc(Br)o1 | -0.61% |
| Cc1cc(NC(=O)CCC(=O)N(CC(=O)NC2CCCC2)c2ccc(Cl)c(Cl)c2)no1 | 14.6% |
| Cc1cccc(C(=O)NCC(=O)OCC(=O)NC2CCCCCCC2)c1 | 0.27% |
| Cc1ccc(-c2c[n+](CC(=O)Nc3c(C)cccc3C)c3n2CCC3)cc1 | -24.6% |
| O=C(C[n+]1cc(-c2ccc(F)cc2)n2c1CCC2)Nc1nc(-c2ccccc2)cs1 | 0.35% |
| O=C(C[n+]1cc(-c2ccc(F)cc2)n2c1CCC2)Nc1nc(-c2ccc(F)cc2)cs1 | -2.82% |
| Cc1ccc(-c2c[n+](CC(=O)Nc3nc(-c4ccc(F)cc4)cs3)c3n2CCC3)cc1 | -3.86% |
| CCOC(=O)C(C)c1ccc2cc(OC)ccc2c1 (stereo unspecified) | -2.05% |
| Cc1cc(C)c2c(c1)/C(=N/NC(=O)c1cc(C)oc1C)CCC2 | -3.06% |
| CN(C)c1ccnc2sc3c(SCc4ccc(Cl)cc4)ncnc3c12 | -7.49% |
| CC(C)n1c(SCc2ccc(Cl)cc2)nc2c1c(=O)[nH]c(=O)n2C | -4.82% |
| CN(C)CCN(C(=O)c1ccc(S(=O)(=O)N2CCCC2)cc1)c1nc2ccc(Br)cc2s1 | 0.55% |
| O=C(CC1NCCc2ccccc21)Nc1ccc(Cl)cc1 (stereo unspecified) | 8.21% |
| O=C(CC1NCCc2ccccc21)Nc1ccccc1 (stereo unspecified) | 7.99% |
| Cc1cc(NCCO)nc(N2CCOCC2)n1 | 4.73% |
| Cc1c(Br)cc(C(=O)O)c(C)c1C | 7.99% |

| SMILES | inhibition |
| --- | --- |
| COc1cc(C(=O)Nc2ccc(C)cc2C(NCC(=O)NN)c2ccccc2)cc(OC)c1OC (stereo unspecified) | -8.05% |
| O=c1cc(-c2ccccc2)cc(-c2ccccc2)n1CCO | 6.95% |
| Nn1c(-c2ccccc2)cc(-c2ccccc2)cc1=O | -2.08% |
| CN(C)c1ccc(/C=[N+](\[O-])C2N(c3ccccc3)C(=S)SC2(C)C)cc1 (stereo unspecified) | -5.4% |
| COc1cc(C2c3c(oc4ccccc4c3=O)C(=O)N2CCN2CCOCC2)cc(OC)c1OC (stereo unspecified) | -13.4% |
| Clc1ccccc1OCCCn1ccnc1 | -8.4% |
| c1ccc2cc(OCCCn3ccnc3)ccc2c1 | -0.84% |
| COc1ccc2nc(SCC(=O)Nc3ccccc3C#N)[nH]c2c1 | -8.31% |
| Cc1ccc(-n2nc3c(=S)[nH]nc(C)c3c2C)cc1 | 2.54% |
| COc1cccc(C(=O)Nc2ccc(C(=O)c3ccncc3)cc2)c1 | -15.6% |
| CCC(C)NC(=O)CSc1nnc(-c2c[nH]c3ccccc23)o1 (stereo unspecified) | 7.49% |
| COc1ccc(OC)c(Nc2c3ccccc3nc3ccccc23)c1 | -13.7% |
| COc1ccc(Nc2nc(-c3ccccc3)nc3ccccc23)cc1 | 6.48% |
| COc1ccc(Nc2cccc3ccccc23)cc1 | -1.63% |
| COc1cc(Nc2c3ccccc3nc3ccccc23)cc(OC)c1OC | -7.36% |
| COc1ccccc1Nc1c2c(nc3ccccc13)CCC2 | 0.56% |
| COc1ccc(Nc2ncnc3ccccc23)cc1 | -1.42% |
| Cc1ccc(O)c(Nc2ncnc3ccccc23)c1 | 3.94% |
| Cc1ccc(O)c(Nc2nc(-c3ccccc3)nc3ccccc23)c1 | 8.76% |
| COc1ccc(CCC(=O)NCCS(=O)(=O)N2CCN(c3ccc(F)cc3)CC2)cc1 | 3.06% |
| O=C(c1ccccc1)N1N=C(C(F)(F)F)CC1(O)c1ccc(F)cc1 (stereo unspecified) | -5.13% |

| SMILES | inhibition |
| --- | --- |
| CCOC(=O)c1ccc(S(=O)(=O)N2CCN(C(=O)CSc3nc4ccccc4o3)CC2)cc1 | 1.15% |
| CC(=O)c1c(C(C)=O)c(C)n(NC(=O)c2ccc(Cl)cc2)c1C | 2.98% |
| CN(C)C1=NCC(CSC(=N)N)S1 (stereo unspecified) | -1.53% |
| CCOc1ccc(N2CC(C(=O)Nc3ccc4c(c3)OCO4)CC2=O)cc1 (stereo unspecified) | 2.26% |
| Cc1ccc(C(=O)Nc2nnc(S(=O)(=O)N3CCC(C)CC3)s2)cc1 | 4.17% |
| O=C(COC(=O)c1ccc(Cl)c(S(=O)(=O)N2CCCC2)c1)NC1CCCCC1 | 5.96% |
| Cc1c2ccccc2nc2ccccc12 | -14.3% |
| COc1c2ccccc2c(OC)c2ccccc12 | -8.01% |
| CCOc1ccc(Nc2cc(C)c3ccccc3n2)cc1 | 10.8% |
| CCOc1ccc(Nc2nc3ccccc3c(=O)s2)cc1 | 10.5% |
| CCOC(=O)C(Cc1ccccc1)NC(=O)CNC(=O)CNC(=O)OCc1ccccc1 (stereo unspecified) | 4.1% |
| CC1CCCCN1C(=O)COC(=O)c1cc([N+](=O)[O-])ccc1N (stereo unspecified) | 0.19% |
| COCCN(C(=O)COC(=O)CC1CCCCC1)c1c(N)n(Cc2ccccc2)c(=O)[nH]c1=O | -6.56% |
| COc1ccc(/C=C(\NC(=O)c2ccco2)C(=O)NCCc2nc3ccccc3[nH]2)cc1 | 4.61% |
| Cc1cc(N(CCCl)CCCl)ccc1/C=N/N=C(\N)c1cnccn1 | 1.24% |
| CC(C)(C)c1ccc(C(=O)NCC(=O)OCC(=O)Nc2nc(-c3ccc(F)cc3)cs2)cc1 | 6.97% |
| Cc1ccc(C)c2[nH]c(=O)c(CN(CC3CCCO3)S(=O)(=O)c3ccc4c(c3)OCCO4)cc12 (stereo unspecified) | -7.59% |
| NC(=O)CN1CCN(CCN2C(=O)c3cccc4cccc(c34)C2=O)CC1 | 10.1% |
| CCN(CC)CCN1C(=O)c2cccc3cc(N)cc(c23)C1=O | 6.76% |
